Screens as filed in PubChem BioAssay.
Cycloheximide cs = Cycloheximide Counterscreen for Small Molecule Inhibitors of Shiga Toxin; actives 12% (n = 300,000); max response, %; cell reporter, cycloheximide protein synthesis inhibition counterscreen; in the data active = max response mostly above about 13%, no sharp cut-off; inactive = mostly below about 14%; note: read at 38.3 µM for the half of the compounds with a filed dose; 0% is about no effect
Pf growth 96h = Primary qHTS for delayed death inhibitors of the malarial parasite plastid, 96 hour incubation. P. falciparum luciferase reporter growth, 96 h. AID 504834, 2011. Potency, µM (series often up to 28.7 µM), for inactives: top-dose activity change, negative = inhibition, most hits filed as inhibitors. actives 6.9% (n = 320,000); note: potency is the fitted concentration of half-maximal effect; % is set by controls: 0 for no effect and ±100 for the full control effect
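Delayed-death screen, second-generation endpoint: infected erythrocytes, 2% hematocrit, 0.05% parasitemia final; 96 hours at 37 C, 5% CO2; luciferase detection reagent; luminescence decrease equals reduced growth.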
AMA1-RON2 inh = qHTS for Inhibitors of AMA1-RON; Towards Development of Antimalarial Drug Lead: Primary Screen; Plasmodium falciparum AMA1 (3D7) - RON2 peptide interaction; AlphaScreen AMA1-biotinylated RON2 peptide binding; Potency, µM (doses to about 58.2 µM), for the others: at the top dose activity change, negative = inhibition, most hits filed as inhibitors; actives 0.2% (n = 360,000);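 note: potency is the fitted concentration of half-maximal effect; 0% = vehicle wells and -100% = peptide control; nearly all actives have a fitted effect of over 45% in size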
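AMA1 (3D7) with his tag at 25 nM final met compounds first, then biotinylated RON2 peptide at 25 nM; detection used donor plus acceptor beads, 10 µg/mL apiece, read by AlphaScreen after 30 min at room temperature.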
HCV inhibitor = qHTS Assay for Inhibitors of Hepatitis C Virus (HCV). Huh7.5.1 HCVcc-Cre infection, luciferase reporter, 44 h. Potency, µM (highest dose often 41.8 µM), without a hit: at the top dose activity change, negative = inhibition, usual class: inhibitors. actives 3.4% (n = 340,000); note: potency is the fitted concentration of half-maximal effect; % is set by controls: 0 for no effect and ±100 for the full control effect
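1,000 cells/well; 4 h culture; + compound; + HCVcc-Cre (~0.5 moi); 44 h; luciferase substrate, RT 15 min; read 15 sec.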
Pf growth 48h = Primary qHTS for delayed death inhibitors of the malarial parasite plastid, 48 hour incubation | P. falciparum luciferase growth in erythrocytes, 48 h | Potency, µM (top dose mostly 28.7 µM), for the others: at the highest dose activity change, negative = inhibition, usual class: inhibitors | actives 5.9% (n = 310,000) | AID 504832, 2011; note: potency is the fitted concentration of half-maximal effect; % is set by controls: 0 for no effect and ±100 for the full control effect
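Erythrocytes infected with P. falciparum carrying an integrated firefly luciferase reporter (2% hematocrit, 0.1% parasitemia final) were exposed to compounds in RPMI 1640 with 0.5% Albumax at 37 C, 5% CO2. Growth inhibition was scored as reduced luminescence.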
Shiga toxin inh = A qHTS for Small Molecule Inhibitors of Shiga Toxin; inhibition, % at 38.7 µM; Vero cells, Shiga toxin protein synthesis inhibition reporter; actives 9.2% (n = 290,000); in the data active = inhibition mostly above about 28%, no sharp cut-off; inactive = mostly below about 43%; note: 0% is about no effect
Active calls of the source: *; i = inactive; ? = inconclusive; / = no result given; ! = not active in a repeat; [ ] = another dose, or the depositor's remark. This is a sample that favours compounds with a hit; in the whole collection about 21% have one here. Unless noted, calls come from the whole dose curve; as a rule, active = well fitted curve in the direction sought with a large enough effect; inconclusive = small, poorly fitted or top-dose-only effect, or another doubt; inactive = no such curve, though single readings can be large; an effect the other way counts as inactive or inconclusive.

SMILES	Cycloheximide cs	Pf growth 96h	AMA1-RON2 inh	HCV inhibitor	Pf growth 48h	Shiga toxin inh
O=C(CCc1ccc(S(=O)(=O)N2CCOCC2)cc1)OCc1nc2ccccc2s1	73*	?	-17%	2%	59%	109*
COc1ccc(-c2nsc3c(N4CCCCC4C)ncnc23)cc1 (stereo not drawn)	14	-13%	51%	?	-8%	3
COc1ccc(-c2nc(C#N)c(NC(C)C)o2)cc1	41*	16%	4%	?	0%	74*
COc1cc(N(C)C)ccc1[C@]1(O)C(=O)N(C)c2ccc(Br)cc21	/	/	-27%	/	/	/
Cc1cccc(NC(=O)NCc2ccc3[nH]c(C)cc3c2)c1	21*	42%	-9%	16%	87%	50
CCOc1ccc(-c2cnc3ccccc3n2)cc1	40*	i	13%	?	67%	96*
Clc1ccccc1-c1nc(-c2ccccc2)n[nH]1	53*	/	-9%	?	136%	125*
Cc1noc(C)c1-c1ccc2ncnc(NCc3ccc(C(F)(F)F)cc3)c2c1	-1	/	/	/	/	15
NNc1ccccc1	14*!	-6%	/	/	-11%	11
COc1ccc(C2CC(c3ccccc3OC(=O)/C=C/c3ccccc3)=NN2C(C)=O)cc1 (stereo not drawn)	6	10%	-9%	?	2%	14
CCN(CC)CCNC(=O)c1ccc(NC(=O)c2ccccc2-c2ccc(C(F)(F)F)cc2)cc1	-8	9.3µM*	56%	?	13µM*	-3
Cc1cc(C)c(C)c(OCc2nc(-c3cccnc3)no2)c1	-2	20%	14%	-19%	-6%	2
CCCCc1c(O)nc(SCC(=O)N2CCCCC2)[nH]c1=O	17*	37%	17%	32%	22%	65
CC(=O)c1ccc(-c2cnc3c(NC=O)cc(-c4ccccc4Oc4ccccc4)cn23)cc1	/	/	66%	/	/	/
O=C(O)Cn1c(SCc2ccccc2)nc2ccccc21	-1	/	0%	-7%	-11%	-12
CC[C@]12c3[nH]c4cc(CCC(=O)N(C)C)ccc4c3CCN1C(=O)[C@@H](CC(=O)NC/C=C(\C)CCC=C(C)C)C[C@@H]2C(=O)N1CCN(C(=O)C2CC2)CC1	/	/	-3%	?	/	/
O=C(O)C(=Cc1cccc([N+](=O)[O-])c1)c1ccc(Cl)cc1	/	/	9%	20%	/	/
CCc1ccc(C2NC(=S)NC3=C2C(=O)CCC3)cc1 (stereo not drawn)	2	?	0%[2.32 µM]	?	?	-20
CC(C)(C)C(=O)Nc1ccc(-c2cnco2)cc1	21*	77%	12%	14%	50%	64*
C=CC[C@@H](CC(=O)OC(C)(C)C)C(=O)OC[C@H]1CCCN1C(=O)[C@@H](CC=C)CC(=O)N(CCO)Cc1ccccc1	/	/	23%	-14%	/	/
COc1cccc(C(=O)NNC(=O)c2ccc(NS(=O)(=O)c3cccs3)cc2)c1OC	/	2.1µM*	16%	-5%	2.9µM*	/
Nc1ncc(Br)cc1S(=O)(=O)Nc1cc(C(F)(F)F)cc(C(F)(F)F)c1	-4	12%	-21%	?	17%	12
Clc1ccccc1OCc1nnc2n1CCCCC2	-1	0%	-5%	10%	22%	-2
N#CCC(=O)Nc1ccc(C(=O)OCC(=O)c2ccc3c(c2)NC(=O)CO3)cc1	/	?	-18%	1%	13µM*	/
CCCc1nnc(NC(=O)CCC(=O)N2CCN(CCn3c(C)ccc3C)CC2)s1	13	/	12%	4%	?	6
SMILES	Cycloheximide cs	Pf growth 96h	AMA1-RON2 inh	HCV inhibitor	Pf growth 48h	Shiga toxin inh
Cc1cc(=O)[nH]c(SCc2cccc3ccccc23)n1	1	3.7µM*	-5%	11%	-3%	-7
Cc1ccc(C)c(NC(=S)c2nc3ccccc3s2)c1	26*	8%	0%	7%	35%	42*
O=C(/C=C/c1ccc(F)cc1)NC(=S)NC1CCCCC1	5	3.3µM*	1%	3%	?	-5
CCC(C)Sc1nc2c(c(=O)[nH]c(=O)n2C)n1CCc1ccccc1 (stereo not drawn)	5	57%	-3%	-10%	?	-7
Cc1nc2ccc(Cc3ccc4nc(C)[nH]c4c3)cc2[nH]1	-2	10µM*	3%	-7%	?	1
CC(C)C[C@H](NC(=O)[C@@H]1Cc2ccccc2CN1)C(=O)Nc1ccc(C(C)C)cc1	23*	?	38%	10%	-16%	22
COc1cnn(-c2ccccc2)c(=O)c1N(C)C	10	34%	1%	-3%	5%	7
CCOC(=O)C1(C)CCN1C(=O)c1ccc(F)c(Cl)c1 (stereo not drawn)	/	/	-2%	/	/	/
CCOC(=O)N1CCN(C(=O)c2ccc(Cn3c(=S)[nH]c4cc(OCC)c(OCC)cc4c3=O)cc2)CC1	-4	35%	34%	?	?	-4
COc1cccc(COc2cc3ccccc3nc2C)c1	17*	69%	2%	5.6µM*	54%	58*
Cc1ccc(NC(=O)C2CCN(S(=O)(=O)c3cc([N+](=O)[O-])ccc3Cl)CC2)nc1	/	/	-15%	5µM*	/	/
CCOc1ccccc1-n1nnnc1SCC(=O)N1CCCC1=O	/	/	24%	18%	/	/
CCn1c(SCC(=O)c2ccccc2)nnc1-c1ccoc1C	21*	0%	3%	-19%	46%	50*
O=C(Nc1nc(-c2ccc(Cl)s2)cs1)c1cccs1	30*	-18%	13%	11µM*	?	98*
Clc1ccccc1CSc1snnc1-c1ccccc1	38*	1%	23%	-8%	14%	64*
CSCCC(C(=O)NCc1ccccc1)n1c(-c2ccc3c(c2)CCO3)nc2ccccc21 (stereo not drawn)	/	/	-10%	/	/	/
